This note sets out measurements from PubChem BioAssay (EPA / NIEHS).

Active and inactive are the calls of the source. The calls were made as follows: active = hit-call score of the fitted dose curve at least 0.9, where 1 is the maximum; inactive = score below 0.9.

A short description of this assay: CCTE_Padilla_ZF_Score.Swim_bladder: CCTE's 144 Hour Post-fertilization zebrafish Assay Score for Swim Bladder Malformation, Padilla Lab (AID 2284408). As to the method:
CCTE_Padilla_ZF_Phenotype_Score is a whole embryo, multiplexed assay using zebrafish ova exposed for 144 hours post fertilization on a 96-well plate.CCTE_Padilla_ZF_Score.Swim_bladder is one of one assay component(s) measured or calculated from the CCTE_Padilla_ZF_Phenotype_Score assay. It is designed to make measurements of zebrafish development as detected with brightfield microscopy of developing zebrafish embryos.Data from the assay component CCTE_Padilla_ZF_Score.Swim_bladder was analyzed into 1 assay endpoints. This assay endpoint, CCTE_Padilla_ZF_Score.Swim_bladder, was analyzed in the positive analysis fitting direction relative to DMSO as the negative control and baseline of activity. Using a type of viability reporter, gain-of-signal activity can be used to understand changes in developmentals as they relate to the whole embryo. To generalize the intended target to other relatable targets, this assay endpoint is annotated to the zebrafish development intended target family, where the subfamily is swim bladder morphogenesis.
Zebrafish husbandry: Wild type adult zebrafish (Danio rerio; undefined outbred stock obtained from Aquatic Research Organisms, Hampton, NH, 03842) were housed in an AAALAC-approved animal facility at 28C with a 14:10 h light: dark cycle (lights on at 08:30 h). Adult fish (2-3 females per male; density = 15-20 adults per tank) were kept in one of several 9-liter (L) flow-through colony tanks (Aquaneering Inc., San Diego, CA). All adults in a colony tank were placed in a 2 L (static) breeding tank (Aquatic Habitats, Apopka, FL) one hour prior to light onset. Typically, adults from two to three colony tanks were mated on the same day. Two hours after light onset the adults were returned to the colony tank. All embryos were gathered from each breeder tank, pooled, and placed in a 28C water bath for 2 h, followed by two washes with 0.06% bleach (v/v) in 10% Hanks' Balanced Salt Solution (13.7 mM NaCl 0.54 mM KCl, 25 uM Na2HPO4, 130 uM CaCl2 100 um MgSO4 and 420 um NaHCO3,), hereafter referred to as Hanks' solution, for 5 min in order to remove any residual bacteria or fungi. Immediately following washing, the embryos were examined, and healthy embryos were separated from dead or unfertilized eggs and moved into fresh Hanks'. Chemical exposures: Zebrafish embryos were exposed in 96-well plates. Between 6- and 8-hours post fertilization (hpf), healthy embryos (with chorions) were transferred, one embryo per well, into 96 well (0.5 mL) microtiter plates (Cell Culture-Treated, Flat-Bottom Microplate 96 well [Corning Costar, Kennebunk, ME; Cat 09-761-145]) filled with 200 uL of Hanks' solution. A random number generator was used to assign the order in which the rows of embryos were plated in 96 well plates each week. After plating, the embryos were dosed with 0.8 uL of the chemical dosing solution then immediately sealed with AlumaSeal II (Excel Scientific Inc, Victorville, CA) to prevent volatilization of the chemicals, and then placed in a leakproof secondary container. These containers were placed in an incubator maintained on a 14:10 h light: dark cycle at 26C for rearing. On 5 dpf, live larvae were gently moved out of the plate with test chemicals and into a new 96 well mesh plate (Millipore Corp., Bedford, MA) with just the Hanks' solution. Once within the mesh well plate, the animals were rinsed with 400 uL of fresh Hanks' three times, and then the plates were covered with a non-adhesive material (Microseal A, BioRad, Hercules, CA), plate lid added, and then plate sides wrapped in Parafilm (PM992, Bermis Company, Neenah, WI), and returned to the incubator. […]
For orientation: AC50 means the concentration at which the activity in the assay is half-maximal. For `FC(F)C(F)(F)COCC1CO1` (stereo not given), the AC50 was 32.2 µM (active). For `OCCC(F)(F)C(F)(F)C(F)(F)C(F)(F)F`, the result was inactive. For the compound `NCC(F)(F)C(F)(F)C(F)(F)C(F)(F)F`, the outcome was inactive. Still for that read-out and setting: as for `FC(F)(F)COC(OCC(F)(F)F)OCC(F)(F)F`, the entry is “inactive”. Regarding `OC(O)(C(F)C(O)(O)C(F)(F)F)C(F)(F)F`, the concentration at half-maximal activity (AC50) is 32.1 µM (active). For `O=C(Cl)C(F)(F)C(F)(F)C(F)(F)C(=O)Cl`, the compound was classed as inactive. The same measure, in the same setting: the same measure for `FC(F)(F)C(F)(F)C(F)(F)C(F)(F)C(F)(F)C(F)(F)I`: “inactive”; for `C[Si](C)(C)C(F)(F)C(F)(F)C(F)(F)F`: “inactive”; for `O=S(=O)(O)CCC(F)(F)C(F)(F)C(F)(F)C(F)(F)C(F)(F)C(F)(F)F`: “inactive”. Same read-out and setting: as for `FC(F)=C(F)C(F)(F)C(F)(F)C(F)(F)C(F)(F)C(F)(F)C(F)(F)F`, the entry is “inactive”.
